Screening data as filed in PubChem BioAssay.
Sampled rows, rich in hits. Any-hit rate of the full collection: about 11%.
AMA1-RON2 inh – AMA1-RON2 (P. falciparum) interaction inhibition | AlphaScreen AMA1-biotinylated RON2 peptide binding | Potency, µM (titrated, usually from 58.2 µM), most hits filed as inhibitors | 0.2% of 360,000 active | AID 720542; note: nearly all actives have a fitted effect of over 45% in size
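AMA1 (3D7) with his tag at 25 nM final met compounds first, then biotinylated RON2 peptide at 25 nM; detection used donor plus acceptor beads, 10 µg/mL apiece, read by AlphaScreen after 30 min at room temperature.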
Sm TGR inh – S. mansoni TGR enzyme inhibition | Q962Y6 | AID 485364 | purified TGR, DTNB reduction, TNB absorbance 405 nm | 3% of 360,000 active | Potency, µM (series often up to 114 µM), usual class: inhibitors; note: nearly all actives have a fitted effect of over 60% in size
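First, TGR (20 nM dispensed) and NADPH were mixed with compound. Second, a 15 min room-temperature incubation followed. Third, further NADPH and then DTNB were added to start the reaction. Finally, TNB absorbance was monitored kinetically.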
Pf growth 96h – P. falciparum growth inhibition at 96 hours. AID 504834. 6.9% of 320,000 active. P. falciparum luciferase reporter growth, 96 h. Potency, µM (doses to about 28.7 µM), most hits filed as inhibitors
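Readout is luminescence from an integrated firefly luciferase in P. falciparum. Red cells, 2% hematocrit and 0.05% parasitemia final, were cultured with compound through two parasite generations (96 hours) at 37 C, 5% CO2.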
NS1 inh – influenza NS1 inhibition | Potency, µM (doses to about 46.1 µM) | 0.4% of 270,000 active; calls by dose curve; note: actives are rising curves; nearly all actives have a fitted effect of over 50% in size
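S. cerevisiae expressing influenza A NS1, grown in glucose, washed, then diluted 1:100 into pH 6.0 -URA galactose medium with 23 nl compound. Growth recovery read as OD600; NS1-free strain serves as control.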
Pf growth 48h – P. falciparum growth inhibition at 48 hours (one generation). 5.9% of 310,000 active. P. falciparum luciferase growth in erythrocytes, 48 h. Potency, µM (top dose mostly 28.7 µM), most hits filed as inhibitors
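Growth was read as firefly luciferase luminescence after a 48 h, 37 C, 5% CO2 exposure of compounds to reporter-bearing P. falciparum cultures (0.1% parasitemia, 2% hematocrit final) in Albumax-supplemented RPMI 1640.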
Of the large screens only hits and unclear results are named; the others gave an inactive call. Unless noted, calls come from the whole dose curve; as a rule, active = well fitted curve in the direction sought with a large enough effect; inconclusive = small, poorly fitted or top-dose-only effect, or another doubt; inactive = no such curve, though single readings can be large; an effect the other way counts as inactive or inconclusive.

CCCC(=O)Nc1ccc(NC(=O)c2ccco2)cn1	Pf growth 96h 8.3µM
Cc1sc2ncnc(N/N=C/c3ccccc3O)c2c1C	Pf growth 48h 2.9µM
CC1CCN(S(=O)(=O)c2ccc3c(ccc(=O)n3CC(=O)NCc3ccccc3Cl)c2)CC1	none (no result: AMA1-RON2 inh, Pf growth 96h, NS1 inh, Pf growth 48h)
COc1ccc(OC)c(NC(=O)c2oc3ccccc3c2NC(=O)C2CC2)c1	none
CCOC(=O)N1CCC(N2CCN(S(=O)(=O)c3ccc4ccccc4c3)CC2)CC1	AMA1-RON2 inh inconclusive, Pf growth 96h 12µM (no result: Pf growth 48h)
COc1ccc(NC(=O)CCC(=O)N(Cc2ccc(OC)c(OC)c2)c2nccs2)c(OC)c1	Pf growth 96h 2.94µM
CCOC(=O)c1ccc(N2CSC3=C(C#N)C(c4ccc(OC)cc4OC)CC(=O)N3C2)cc1 (stereo not given)	Sm TGR inh inconclusive, Pf growth 96h inconclusive (no result: Pf growth 48h)
CCCCNCC1C(Oc2ccc(Cl)cc2)C(=O)N1c1ccccc1C (stereo not given)	AMA1-RON2 inh inconclusive, Pf growth 48h 14.7µM (no result: NS1 inh)
O=C(c1ccc2c3c(cccc13)CC2)C1CCCN(Cc2ccccn2)C1 (stereo not given)	Pf growth 48h 2.3µM
COc1cc(C(=O)NCc2ccccc2Cl)ccc1OCC(=O)N1CCOCC1	none (no result: Sm TGR inh, Pf growth 96h, NS1 inh, Pf growth 48h)
COc1ccc(NC(=O)c2c(OC)cccc2OC)c(OC)c1	Sm TGR inh inconclusive, Pf growth 96h inconclusive, Pf growth 48h 4.7µM
Cc1ncc([N+](=O)[O-])n1CC(=O)Nc1cc(Cl)ccc1Cl	none
Cc1nn(-c2ccccc2)c(C)c1/C=N/NC(=O)c1ccccc1O	Pf growth 96h 6.6µM, Pf growth 48h 3.7µM
Cc1cc(O)c(-c2cc(C(=O)Nc3ccc(S(=O)(=O)N4CCOCC4)cc3)[nH]n2)cc1C	Pf growth 48h 1.85µM
COc1ccc(/C=C/C(=O)N(C(C)C)C(C)C)cc1Br	Pf growth 96h inconclusive, Pf growth 48h 6.6µM
COc1cc(OC)c(C(=O)OCC(=O)Nc2ccc(N3CCOCC3)cc2)cc1OC	none (no result: Sm TGR inh, Pf growth 96h, NS1 inh, Pf growth 48h)
CC1CCCC(NC(=O)c2cn(C)c3ccc(S(=O)(=O)N4CCCC4)cc3c2=O)C1C (stereo not given)	Pf growth 48h inconclusive (no result: AMA1-RON2 inh)
CCNC(=S)NCc1ccc(OC)c(OC)c1	Pf growth 96h 5.2µM
Cc1ccc(S(=O)(=O)CC(c2ccccc2)N2CCOCC2)cc1 (stereo not given)	Pf growth 96h 9.3µM
COc1ccccc1NC(=O)C1CCCN(S(=O)(=O)c2ccc3c(c2)CC(C)N3C(C)=O)C1 (stereo not given)	Pf growth 48h inconclusive
CCOc1ccc(CCNC(=O)CCSCc2ccc(Cl)cc2)cc1OCC	none (no result: AMA1-RON2 inh, Pf growth 96h, NS1 inh, Pf growth 48h)
CCCC(CCC)=NNc1ccc(S(=O)(=O)Nc2ccccc2OC)cc1[N+](=O)[O-]	AMA1-RON2 inh inconclusive, Pf growth 96h inconclusive, Pf growth 48h inconclusive
CS(=O)(=O)c1ccc(Cl)c(C(=O)O)c1	Pf growth 96h 3.7µM
COc1ccc(OC)c(S(=O)(=O)NCC(c2ccco2)N2CCc3ccccc3C2)c1 (stereo not given)	Pf growth 96h inconclusive, Pf growth 48h inconclusive (no result: NS1 inh)
COCCCNC(=O)c1ccc2c(c1)nc1n2CCCCC1	none (no result: AMA1-RON2 inh, Pf growth 96h, NS1 inh, Pf growth 48h)
Cc1cc(S(=O)(=O)N2CCCc3ccccc32)ccc1-n1cnnn1	none
Oc1c(Cl)cc(CN2CCOCC2)c2cccnc12	Sm TGR inh 1.26µM, Pf growth 96h 5.86µM, Pf growth 48h 4.65µM (no result: NS1 inh)
CCN(CC)C(=O)n1c(Cc2ccccc2)nc2ccccc21	Pf growth 96h inconclusive
CCN(CC)CCSc1nnc2c3ccccc3n(Cc3ccccc3)c2n1	Pf growth 96h inconclusive, Pf growth 48h 5.2µM
COc1ccc(C(=O)NCCS(=O)(=O)NCc2cccnc2)cc1	none (no result: NS1 inh)
CC1CN(C(=O)/C(=C/c2ccco2)NC(=O)c2ccccc2)CC(C)O1 (stereo not given)	none
O=S(=O)(c1ccccc1F)N1CCN(Cc2cc3c(cc2Br)OCCO3)CC1	Pf growth 96h 8.28µM, Pf growth 48h inconclusive (no result: NS1 inh)
Cc1ccc(-c2nc(C)sc2CC(=O)NCc2ccco2)cc1	Sm TGR inh 22µM (no result: Pf growth 96h)
Cc1cc(=O)[nH]c(Nc2ccccc2C)n1	Pf growth 96h inconclusive
CC(=O)c1ccc(S(=O)(=O)N(C)CC(=O)N2CCCCCC2)cc1	none
CC(C)C[C@H]1CNC(=S)N1C[C@H]1CCCN1C[C@H](CC(C)C)N1C[C@H](Cc2ccc(O)cc2)N(CC2CCCCC2)C1=S	none (no result: Sm TGR inh, Pf growth 96h, NS1 inh, Pf growth 48h)
CCOC(=O)N/N=C(C)/C=C/c1ccco1	Sm TGR inh 32µM, Pf growth 96h inconclusive
